Source: PubChem BioAssay AID651548 (Broad Institute, 2012)
Hit rate of the full screen: of about 57,000 compounds, about 200 (0.35%) were called active.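 How the source made its calls: active means mean inhibition of replicates at least 50% and every single replicate also reaching 50%; inconclusive means mean inhibition at least 50% but some replicate falls below 50%; inactive means mean inhibition under 50%.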 Shown is part of a subset that was picked to be rich in actives.

target: Histone-lysine N-methyltransferase EZH2 (Homo sapiens) (UniProt Q15910); test: inhibition of PRC2 H3K27 methylation – biochemical, DELFIA time-resolved fluorescence, single point, primary screen (AID 651548); settings: DELFIA TRF, 1 h, at 12.5 µM, hits give high values;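 further: dimethyl H3K27 on biotinylated H3 21-44 peptide detected by antibody; plate controls were median neutral control wells for no effect and median positive control wells for full effect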
Sequence (Q15910 whole entry, looked up): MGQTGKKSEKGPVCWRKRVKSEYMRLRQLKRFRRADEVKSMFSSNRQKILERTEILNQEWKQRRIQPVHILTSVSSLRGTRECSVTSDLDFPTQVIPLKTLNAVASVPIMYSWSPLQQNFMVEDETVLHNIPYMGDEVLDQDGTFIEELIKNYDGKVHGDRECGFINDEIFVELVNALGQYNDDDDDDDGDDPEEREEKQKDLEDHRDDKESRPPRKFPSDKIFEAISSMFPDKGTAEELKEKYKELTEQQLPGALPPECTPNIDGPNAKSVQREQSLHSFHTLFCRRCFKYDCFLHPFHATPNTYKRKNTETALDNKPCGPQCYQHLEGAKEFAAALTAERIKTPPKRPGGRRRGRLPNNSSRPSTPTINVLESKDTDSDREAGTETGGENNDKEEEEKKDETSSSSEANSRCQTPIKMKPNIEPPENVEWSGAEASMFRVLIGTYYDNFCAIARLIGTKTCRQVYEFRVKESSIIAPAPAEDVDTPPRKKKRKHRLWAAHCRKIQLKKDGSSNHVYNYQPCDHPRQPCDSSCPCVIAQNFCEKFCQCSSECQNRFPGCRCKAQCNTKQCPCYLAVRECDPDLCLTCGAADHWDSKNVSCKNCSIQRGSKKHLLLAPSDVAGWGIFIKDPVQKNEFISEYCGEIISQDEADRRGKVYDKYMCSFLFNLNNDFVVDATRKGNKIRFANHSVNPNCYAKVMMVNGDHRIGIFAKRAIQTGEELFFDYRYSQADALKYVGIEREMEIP

SMILES | inhibition
CC(C)(Cc1c[nH]c2ccc(Cl)cc12)NCCOc1ccccc1OCC1CC1 | 3.93% (inactive)
c1ccc(CCCCN2CCC(c3ccccc3)CC2)cc1 | 11.8% (inactive)
C[C@@H]1O[C@@H](O[C@@H]2C=C3CC[C@@H]4C(C[C@@H](O)[C@]5(C)[C@@H](c6ccc(=O)oc6)CC[C@]45O)[C@@]3(C)CC2)[C@H](O)[C@H](O)[C@H]1O[C@@H]1O[C@H](CO)[C@@H](O)[C@H](O)[C@H]1O (stereo not given in full) | 75.9% (active)
CCCCCCCCCCCCCC(=O)O[C@@H]1[C@@H](C)[C@@]2(O)[C@@H](C=C(CO)C[C@]3(O)C(=O)C(C)=C[C@@H]23)[C@@H]2C(C)(C)[C@]12OC(C)=O | -10.7% (inactive)
c1ccc2c(c1)[I+]c1ccccc1-2 | -3.64% (inactive)
